aSyn UTR act = Activators working through SNCA 5'UTR binding (MLPCN); 300,000 compounds, 7.1% hits; alpha-synuclein 5'UTR reporter, activators screen; AID 1814; activity score, % (tested at 7.5 µM), hits read low; in the data active = activity score below about -60%
An asterisk follows results filed as active. Not all results are given here.

SMILES | aSyn UTR act
COc1cccc(C(=O)Nc2ccc(F)c(F)c2F)c1 | -170*
Fc1ccc(-c2ccc(Nc3cccc(F)c3)nn2)cc1 | -131*
Brc1ccc(C2=Nn3c(nnc3-c3n[nH]c4c3CCC4)SC2)cc1 | 86
O=c1oc(-c2ccc(Br)cc2)nc2ccccc12 | -130*
COc1cccc(NC(=O)c2ccnc(N3CCC(C(=O)NCc4ccccc4OC)CC3)c2)c1 | -95*
O=C(Nc1nc2c(F)cc(F)cc2s1)c1ccc([N+](=O)[O-])o1 | -69*
Cn1c(NNC(=O)c2ccccc2F)cc(=O)n(C)c1=O | 46
COc1cc(C2CC(c3cccs3)=NN2C(=O)CCl)ccc1OC(F)F (stereo not given) | 107
O=C(CSc1nnc(-c2ccccn2)o1)Nc1ccc(F)cc1 | -94*
COc1cc(SC)ccc1C(=O)Nc1ccc(Cl)cn1 | 100
COc1ccc(NC(=S)NNc2ccc(C(=O)O)cc2)cc1 | -107*
O=C(Nc1ccccc1)N1CCC(c2ccccc2)C1 (stereo not given) | -141*
Cc1ccc(Cc2nc(-c3ccccn3)no2)cc1 | -95*
O=C(NCC1CCCO1)C(=O)N/N=C/c1ccc(OCc2ccccc2Cl)cc1 (stereo not given) | -106*
CCN(CC)S(=O)(=O)c1cccc(C(=O)Nc2ccc3c(c2)OCO3)c1 | -125*
Cc1nnsc1S(=O)(=O)Cc1ccccc1C(F)(F)F | -76*
CCOC(=O)c1c(N/N=C/c2cccnc2)n[nH]c1C | -157*
CC(C)(C)C(=O)Cn1ncc(Br)c(Br)c1=O | -92*
CC(=O)c1cccc(NC(=O)c2ccc3c(c2)CCCC3)c1 | -132*
Cc1ccc(-c2onc3ccc(C=O)cc23)cc1 | -139*
Fc1ccc(CSc2nc3ccccc3[nH]2)cc1 | -155*
O=C(COc1ccc(Br)cc1Br)NC1CCCC1 | -113*
Cc1ccc(NC(=O)C2C3/C=C\CCCCC32)cc1 (stereo not given) | -83*
Cc1cc(N)ccc1N=Nc1c(C)n(C)n(-c2ccccc2)c1=O | -73*
N#C/C(=C(/O)COc1ccccc1)c1nc2ccccc2s1 | -63*
SMILES | aSyn UTR act
N=C1SCC(=O)N1c1nc(-c2ccccc2)cs1 | -159*
CCC(=O)CCC(=O)c1ccc2ccccc2c1 | -92*
Cn1c(SCc2ccccc2)nnc1-c1c[nH]c2ccccc12 | -107*
N#C/C(=C\c1c[nH]c2ccccc12)C(=O)NCC1CCCO1 (stereo not given) | -73*
O=C(NCc1ccco1)c1ccc(-c2cccc(Cl)c2)o1 | -74*
Cn1c(=O)[nH]c(=O)c2c1nc(Br)n2Cc1cccc(Br)c1 | -70*
COc1ccc(NC(=O)c2cnc3sccn3c2=O)cc1 | -133*
COc1ccc(-c2csc(Nc3ncccc3C)n2)cc1 | -118*
Cc1cc(C)c2c(c1)/C(=N\N=c1\sc3ccccc3n1C)C(=O)N2 | -107*
O=C(Nc1ccc(Br)c(C(F)(F)F)c1)c1ccccc1 | -90*
CCC(C)NC(=O)CSc1nc2ccsc2c(=O)n1NC(=O)c1ccccc1 (stereo not given) | -67*
Cn1c(=O)n(C)c2cc(S(=O)(=O)Nc3cc(Cl)ccc3O)ccc21 | -72*
CC1Oc2cc3oc4c(O)c(O)ccc4c(=O)c3c(O)c2C1(C)C (stereo not given) | -150*
O=C1C(Nc2ccccc2)=C2CCCC=C2N1c1ccccc1 | -163*
COCC(=O)Nc1c(C(=O)Nc2ccc3c(c2)OCCO3)oc2ccccc12 | -72*
CCN(CC)C(=O)CCCOc1ccc(Cl)cc1Cl | -96*
CCN(C(=O)c1cccs1)c1nnc(-c2ccncc2)s1 | -76*
CCCC(=O)N1CCN(c2nc3ccccc3s2)CC1 | -104*
CCN1CCN(c2cc(C)c3cc(NC(=S)N4CCCCC4)ccc3n2)CC1 | -85*
O=C(/C=C/c1ccccc1[N+](=O)[O-])Nc1cccnc1 | -123*
COc1ccc(Nc2ncnc3ccccc23)cc1 | -152*
Cc1c(C(=O)N2C[C@@H](C)O[C@@H](C)C2)oc2c(F)cccc12 | -73*
Cc1cc(-c2nc(-c3ccc(C(C)(C)C)cc3)no2)no1 | -171*
Cc1cccc(Nc2nnc(SCC3CCCCO3)s2)c1 (stereo not given) | -184*
CCCOc1ccc(-c2nnc(N)s2)cc1 | -136*
SMILES | aSyn UTR act
FC(F)(F)Oc1ccc(Nc2nc3ccccc3o2)cc1 | -260*
O=[N+]([O-])c1ccc(N/N=C2\CC3CC=CC23)cc1 (stereo not given) | -100*
O=[N+]([O-])c1ccc2nc(-c3ccccc3)[nH]c2c1 | -121*
Oc1ccc(/C=N/n2cc(-c3ccccc3)[nH]c2=S)cc1 | -92*
CN(c1ccc(C(=O)Nc2ccc3c(c2)OCO3)cc1)S(C)(=O)=O | -103*
CCOc1ccccc1C(=O)Nc1ccc2nc3n(c(=O)c2c1)CCCCC3 | -77*
CCCOc1ccc(-c2cnc(N)s2)cc1 | -158*
Cc1ccc(-c2noc(CN3CCCCC3)n2)cc1 | -126*
CCNc1ccc(Br)cc(C(=O)/C=C/c2c(Cl)cccc2Cl)c1=O | -133*
Cc1cc2ccccn2c1C(=O)Nc1ccccc1 | -109*
Cn1c(=O)c(C(=O)NC2CCCCCC2)c(O)c2ccccc21 | -72*
CCOc1ccc(/C=C2/Sc3ccc(C(=O)N4CCN(C(=O)c5ccco5)CC4)cc3N(C)C2=O)cc1OC | 53

Source: PubChem
